Source: PMC5540273 (PLoS ONE, 2017)

Assays:
Conditions in all cases: concentration: 1 μM,replicates: in singlicate; n = 1
[1] = system: PIP5K1A
[2] = system: PIP5K1C
[3] = system: PIP5K2B
[4] = system: T1, PIP5K2C
T1 construct: gene PIP4K2C

[5] = system: T2, PKAC-alpha
T2 construct: gene PRKACA

[6] = system: T3, PKAC-beta
T3 construct: gene PRKACB

[7] = system: PKMYT1
[8] = system: PKN1
[9] = system: PKN2
[10] = system: PLK1
[11] = system: PLK2
[12] = system: PLK3
[13] = system: PLK4
[14] = system: PRKCD
[15] = system: PRKCE
[16] = system: PRKCH
[17] = system: PRKCI
[18] = system: PRKCQ
[19] = system: PRKD1
[20] = system: PRKD2
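Also: KINOMEscan kinase panel screen.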

SMILES | %Inh [1] [%] | %Inh [2] [%] | %Inh [3] [%] | %Inh [4] [%] | %Inh [5] [%] | %Inh [6] [%] | %Inh [7] [%] | %Inh [8] [%] | %Inh [9] [%] | %Inh [10] [%] | %Inh [11] [%] | %Inh [12] [%] | %Inh [13] [%] | %Inh [14] [%] | %Inh [15] [%] | %Inh [16] [%] | %Inh [17] [%] | %Inh [18] [%] | %Inh [19] [%] | %Inh [20] [%]
CN1CCN(CCCNc2nccc(-c3c(-c4ccc(F)cc4)nn4cc(C(N)=O)ccc34)n2)CC1 [GW622475] | 0 | 50 | 12 | 29 | 6 | 1 | 9 | 13 | 0 | 0 | 0 | 0 | 10 | 29 | 14 | 22 | 41 | 42 | 65 | 67
Cc1ccc2c(-c3ccnc(Nc4ccc(C(F)(F)F)cc4)n3)cnn2n1 [GW819776] | 15 | 0 | 0 | 82 | 14 | 20 | 0 | 0 | 0 | 25 | 15 | 33 | 9 | 5 | 0 | 0 | 22 | 0 | 0 | 0
NC(=O)c1ccc(-c2cc3ncnc(SCC(=O)O)c3s2)cc1 | 0 | 93 | 6 | 72 | 0 | 0 | 0 | 0 | 4 | 0 | 0 | 6 | 56 | 0 | 0 | 0 | 0 | 0 | 0 | 0
Nc1nccc(-c2ccc3c(N)n[nH]c3c2)n1 [GSK1034945] | 0 | 29 | 48 | 10 | 12 | 0 | 8 | 0 | 9 | 0 | 0 | 0 | 0 | 0 | 0 | 11 | 3 | 21 | 0 | 0
OCCn1cc(-c2cnc3nnn(Cc4ccc5ncccc5c4)c3n2)cn1 | 1 | 3 | 0 | 0 | 0 | 0 | 0 | 0 | 0 | 0 | 0 | 50 | 4 | 0 | 49 | 0 | 0 | 0 | 5 | 0
c1ccc(Oc2ccc(Nc3ccnc4ccc(-c5ccccn5)cc34)cc2)cc1 [GW407034] | 6 | 23 | 25 | 28 | 0 | 8 | 11 | 28 | 0 | 0 | 0 | 0 | 15 | 0 | 3 | 0 | 0 | 27 | 0 | 5
CS(=O)(=O)c1cccc(CNc2nc(Nc3ccc4c(c3)[C@@H]3C[C@@H]4CNC3=O)ncc2C(F)(F)F)c1 | 52 | 48 | 93.3 | 52 | 0 | 0 | 0 | 56 | 22 | 0 | 0 | 0 | 98.7 | 0 | 5 | 0 | 8 | 14 | 22 | 28
CC(=O)Nc1nc2cnc(Nc3cc(NC(=O)c4cccc(CC(C)(C)C#N)c4)ccc3C)nc2s1 | 0 | 4 | 33 | 53 | 13 | 0 | 20 | 21 | 0 | 7 | 0 | 3 | 18 | 13 | 0 | 14 | 5 | 11 | 0 | 0
Cc1ccc(CC(=O)N2CCc3cc(-c4cn(C)c5ncnc(N)c45)ccc32)cc1 [GSK2634758] | 33 | 57 | 32 | 17 | 0 | 0 | 4 | 0 | 16 | 7 | 2 | 0 | 0 | 15 | 15 | 35 | 27 | 33 | 0 | 14
CCCC(=O)Nc1n[nH]c2ncccc12 [SB-601436] | 24 | 0 | 39 | 0 | 0 | 10 | 0 | 0 | 9 | 0 | 7 | 7 | 0 | 0 | 19 | 0 | 0 | 0 | 0 | 0
O=C(Nc1ccc(Oc2ccc3nc(NC(=O)C4CC4)cn3n2)c(F)c1)c1cccn(-c2ccccc2)c1=O | 1 | 22 | 22 | 76 | 0 | 56 | 0 | 0 | 48 | 0 | 0 | 0 | 0 | 0 | 0 | 0 | 28 | 0 | 0 | 9
CC(=O)Nc1ccc(-c2cc3ncnc(SCC(=O)O)c3s2)cc1 | 0 | 70 | 0 | 46 | 0 | 0 | 25 | 12 | 5 | 0 | 15 | 7 | 47 | 22 | 10 | 1 | 0 | 18 | 22 | 0
Cc1cccc(-c2nc(Nc3ccncc3)c3sccc3n2)n1 [GW869641] | 4 | 61 | 3 | 45 | 25 | 38 | 3 | 1 | 12 | 33 | 20 | 13 | 23 | 20 | 40 | 21 | 32 | 0 | 99.3 | –
O=C(Nc1cccc(Oc2ccc3nccn3n2)c1)Nc1cccc(C(F)(F)F)c1 | 6 | 37 | 14 | 35 | 66 | 63 | 0 | 0 | 31 | 38 | 0 | 0 | 0 | 10 | 0 | 0 | 11 | 9 | 2 | 24
O=C(Nc1cccc(C(F)(F)F)c1)c1cccc(Oc2ccc3nccn3n2)c1 | 0 | 17 | 14 | 10 | 17 | 7 | 9 | 81 | 0 | 50 | 11 | 0 | 0 | 22 | 1 | 0 | 13 | 51 | 0 | 0
Cc1ccc(C(=O)Nc2ccc(Oc3ccc4nc(NC(=O)C5CC5)cn4c3)c(F)c2)c(=O)n1-c1ccccc1 | 26 | 44 | 34 | 77 | 0 | 26 | 0 | 0 | 0 | 2 | 0 | 0 | 35 | 0 | 0 | 0 | 28 | 24 | 0 | 0
Cc1cccc2c(-c3ccncc3)c(-c3ccc(F)cc3)nn12.Cl [GW461487] | 13 | 35 | 10 | 0 | 0 | 0 | 9 | 0 | 0 | 0 | 0 | 0 | 0 | 3 | 10 | 0 | 23 | 0 | 2 | 36
CC(=O)c1c(-c2ccncc2)[nH]c(-c2ccncc2)c1C [GW493036] | 50 | 91.1 | 19 | 16 | 0 | 47 | 0 | 16 | 0 | 18 | 0 | 0 | 0 | 0 | 25 | 13 | 0 | 0 | 2 | 15
CN(c1ccccc1CNc1nc(Nc2ccc3c(c2)CC(=O)N3)ncc1C(F)(F)F)S(C)(=O)=O | 32 | 0 | 19 | 9 | 77 | 63 | 0 | 85 | 66 | 0 | 80 | 49 | 61 | 73 | 58 | 0 | 0 | 80 | 51 | 31
